VDR inh – blocks the human vitamin D receptor; Potency, µM, actives largely listed as inhibitors; P11473; VDR-SRC2-3 peptide fluorescence polarization, 2 h; actives 0.93% (n = 400,000)
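The screen uses fluorescence polarization to detect compounds that interfere with recruitment of the SRC2-3 coactivator peptide to VDR; plates are read after 2 h at room temperature.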
Sfp PPTase inh – Sfp phosphopantetheinyl transferase inhibition. Biochemical Sfp PPTase activity, qHTS. Potency, µM, actives largely listed as inhibitors. actives 3.5% (n = 310,000). AID 1490;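 further: the enzyme is Sfp with the accession as filed and its product quenches rhodamine fluorescence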
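Compounds were incubated with enzyme (final 15 nM) for 15 min at room temperature before substrate addition started the reaction. Fluorescence at 525 nm excitation, 598 nm emission was recorded immediately and after 30 minutes.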
IDH1 R132H inh – inhibitors of human mutant IDH1 R132H. IDH1-R132H enzyme, NADPH consumption, diaphorase/resazurin fluorescence. Potency, µM (top dose mostly 76.6 µM), hits mostly inhibitors. actives 0.093% (n = 390,000). AID 602179; further: nearly all actives have a fitted effect of over 65% in size
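IDH1-R132H (0.5 ug/mL dispensed) in pH 7.5 Tris buffer was preincubated 30 min with compound, then given a substrate mix of 0.016 mM NADPH and 2 mM alpha-KG for 80 min at room temperature; remaining NADPH was read by diaphorase/resazurin fluorescence.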
TrxR1 inh – rat TrxR1 inhibition | recombinant rTrxR1, NADPH fluorescence consumption, selenite substrate | O89049 | Potency, µM (series often up to 114 µM), actives largely listed as inhibitors | AID 588453 | actives 1% (n = 390,000); further: nearly all actives have a fitted effect of over 65% in size
Target sequence (O89049 whole entry, looked up): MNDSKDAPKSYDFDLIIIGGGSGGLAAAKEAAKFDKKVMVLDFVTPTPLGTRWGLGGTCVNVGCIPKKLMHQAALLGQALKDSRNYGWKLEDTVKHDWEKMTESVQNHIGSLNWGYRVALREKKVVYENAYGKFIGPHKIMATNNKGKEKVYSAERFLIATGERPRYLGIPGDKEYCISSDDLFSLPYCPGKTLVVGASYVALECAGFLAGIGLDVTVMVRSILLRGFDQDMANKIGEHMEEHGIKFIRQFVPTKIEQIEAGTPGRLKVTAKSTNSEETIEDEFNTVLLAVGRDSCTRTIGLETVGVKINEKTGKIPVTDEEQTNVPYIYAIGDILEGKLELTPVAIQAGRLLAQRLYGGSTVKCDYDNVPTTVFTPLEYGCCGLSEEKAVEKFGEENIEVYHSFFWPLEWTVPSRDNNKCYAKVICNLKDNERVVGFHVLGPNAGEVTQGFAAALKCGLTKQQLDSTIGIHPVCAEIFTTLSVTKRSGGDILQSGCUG
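Rat TrxR1 (90 nM in the dispensed reagent) was pre-reduced with 400 uM NADPH for 5 min at room temperature, then incubated with compound for 15 min. After 400 uM selenite was added, NADPH fluorescence (Ex 340/Em 450 nm) was followed for 8 min.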
TrxR1 substrate – rat thioredoxin reductase 1 substrate activity; Potency, µM (titrated, usually from 114 µM); O89049; purified TrxR1 substrate turnover, NADPH consumption readout; actives 0.01% (n = 390,000); further: nearly all actives have a fitted effect of over 50% in size
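Rat TrxR1, dispensed at 90 nM, was prereduced with 400 uM NADPH (final) for 5 min at ~22 deg C, then incubated with compound 15 min before 400 uM selenite. A first-read NADPH fluorescence drop versus no-compound background flagged substrates.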
PLK1 PBD block – PLK1 (human) polo-box domain binding inhibition | P53350 | Plk1 PBD binding of FITC phosphopeptide, fluorescence polarization | Potency, µM, most hits filed as inhibitors | actives 2.8% (n = 360,000); further: series mostly up to about 57 µM; nearly all actives have a fitted effect of over 65% in size
Hits are given with their value; [ ] = remark or other dose. Most compounds without a hit are left out; they make up all but 5.2% or so of the library. The call rests on the fitted dose curve; in most records, active means well fitted curve in the direction sought with a large enough effect; inconclusive means small, poorly fitted or top-dose-only effect, or another doubt; inactive means no such curve, though single readings can be large; an effect the other way counts as inactive or inconclusive.

`CCOC(=O)c1cc2c(=O)n3ccccc3nc2n(Cc2ccco2)c1=NC(=O)c1ccc(OC)cc1OC` gave VDR inh inconclusive, Sfp PPTase inh 45µM, IDH1 R132H inh inactive, TrxR1 inh inactive, TrxR1 substrate inactive and PLK1 PBD block inactive.
For Cc1cc(C)c2ccc(Cl)cc2n1 the results were VDR inh inactive, Sfp PPTase inh inactive, IDH1 R132H inh inactive, TrxR1 inh inconclusive, TrxR1 substrate inactive and PLK1 PBD block inactive.
For Cc1ccc(-c2cc(-c3n[nH]c(=S)o3)c3ccccc3n2)cc1 the results were VDR inh inactive, Sfp PPTase inh inactive, IDH1 R132H inh inactive, TrxR1 inh inconclusive, TrxR1 substrate inactive and PLK1 PBD block 26.7µM.
Screening COc1ccc(CN(Cc2ccc(C(=O)O)cc2)C(=S)Nc2cc(C)cc(C)c2)cc1OC returned VDR inh inactive, Sfp PPTase inh inactive, IDH1 R132H inh inactive, TrxR1 inh inactive[2.29 µM], TrxR1 substrate inactive[2.29 µM] and PLK1 PBD block inactive.
O=C(Nc1cc(C(F)(F)F)ccc1N1CCOCC1)c1c(F)c(F)c(F)c(F)c1F was read as VDR inh inactive, Sfp PPTase inh inactive, IDH1 R132H inh inactive, TrxR1 inh inactive, TrxR1 substrate inactive and PLK1 PBD block 30µM.
`C(=C\c1nc(N2CCCCCC2)c2ccccc2n1)/c1ccccc1` gave VDR inh inactive, Sfp PPTase inh 28µM, IDH1 R132H inh inactive, TrxR1 inh inactive, TrxR1 substrate inactive and PLK1 PBD block inactive.
NS(=O)(=O)c1ccc(NC(=S)NC2CCCCCC2)cc1 was read as VDR inh inactive, Sfp PPTase inh 25µM, IDH1 R132H inh inactive, TrxR1 inh 16µM, TrxR1 substrate inactive and PLK1 PBD block 19µM.
CCOC(=O)c1sc(=S)n(-c2ccccc2Cl)c1C was read as VDR inh inactive, Sfp PPTase inh inactive, IDH1 R132H inh inactive, TrxR1 inh inactive, TrxR1 substrate inactive and PLK1 PBD block inactive.
CCOc1ccc(C(=S)N2CCCC2)cc1OCC was read as VDR inh inactive, Sfp PPTase inh 56µM, IDH1 R132H inh inactive, TrxR1 inh inactive, TrxR1 substrate inactive and PLK1 PBD block inconclusive.
For COc1ccc(C)cc1Nc1nc(-c2c[nH]c3ccccc23)cs1 the results were VDR inh inactive, Sfp PPTase inh 28µM, IDH1 R132H inh inactive, TrxR1 inh inactive, TrxR1 substrate inactive and PLK1 PBD block inconclusive.
Screening Cc1ccnc(NC(c2ccsc2)c2ccc3ccc(C)nc3c2O)c1 (configuration not stated) returned VDR inh 40µM, Sfp PPTase inh inconclusive, IDH1 R132H inh inactive, TrxR1 inh 3.5µM, TrxR1 substrate inactive and PLK1 PBD block 3µM.
O=C(OCCN1CCOCC1)c1ccc(OCCN2CCOCC2)cc1 was read as VDR inh inactive, Sfp PPTase inh inactive, IDH1 R132H inh inactive, TrxR1 inh inactive, TrxR1 substrate inactive and PLK1 PBD block inactive.
Screening COc1ccc(-c2cn(-c3ccc(C)cc3C)c(=S)[nH]2)cc1OC returned VDR inh inactive, Sfp PPTase inh inactive, IDH1 R132H inh inactive, TrxR1 inh inactive, TrxR1 substrate inactive and PLK1 PBD block inactive.
Screening COc1ccc2c(=O)c(C)c(-c3ccccc3)oc2c1CN(C)C returned VDR inh inactive and Sfp PPTase inh inconclusive.
For O=c1c2sccc2[nH]c(=S)n1-c1ccccc1 the results were VDR inh inactive, Sfp PPTase inh 79µM, IDH1 R132H inh inactive, TrxR1 inh inactive, TrxR1 substrate inactive and PLK1 PBD block inactive.
Screening CCCCNC(=O)c1ccc2nc(-c3cccs3)c(-c3cccs3)nc2c1 returned VDR inh inactive, TrxR1 inh inactive and TrxR1 substrate inactive.
Screening COc1ccc(/C=C2\CCc3c2nc2ccccc2c3C(=O)O)cc1OC returned VDR inh inactive, Sfp PPTase inh inactive, IDH1 R132H inh inactive, TrxR1 inh inactive, TrxR1 substrate inactive and PLK1 PBD block inactive.
CN=c1scc(-c2cccs2)n1/N=C/c1ccccc1O was read as VDR inh inactive, Sfp PPTase inh inactive, IDH1 R132H inh inactive, TrxR1 inh inactive, TrxR1 substrate inactive and PLK1 PBD block inactive.
Cc1cc(C)cc(C(=O)NN2CCN(C)CC2)c1 was read as VDR inh inconclusive, Sfp PPTase inh inactive, IDH1 R132H inh inactive, TrxR1 inh inactive, TrxR1 substrate inactive and PLK1 PBD block 11.9µM.
`O=C(Nc1cccc(F)c1)C1CCN(S(=O)(=O)c2cccc3nsnc23)CC1` gave VDR inh inconclusive, IDH1 R132H inh inactive, TrxR1 inh inactive and TrxR1 substrate inactive.
COc1ccc(C(=S)N(C)C)cc1OC was read as VDR inh inconclusive, Sfp PPTase inh 45µM, IDH1 R132H inh inactive, TrxR1 inh inactive, TrxR1 substrate inactive and PLK1 PBD block 19µM.
`O=C(/C=C/c1cccs1)c1ccc(Br)cc1` gave VDR inh 50µM, Sfp PPTase inh inactive, IDH1 R132H inh inactive, TrxR1 inh inactive, TrxR1 substrate inactive and PLK1 PBD block inactive.
For COc1ccc(C(=O)CSc2nnc(-c3ccco3)n2C)cc1 the results were VDR inh inactive, Sfp PPTase inh inactive, IDH1 R132H inh inactive, TrxR1 inh inconclusive, TrxR1 substrate inactive and PLK1 PBD block inactive.
CC(C)(C)C1=CC(=O)C(N2CCOCC2)=CC1=O was read as VDR inh inactive, Sfp PPTase inh inactive, IDH1 R132H inh inactive, TrxR1 inh inactive, TrxR1 substrate inactive and PLK1 PBD block inactive.
`COC(=O)c1ccccc1NC(=O)c1cn2c3c(ccc(Cl)c3c1=O)OC(C)C2` (configuration not stated) gave VDR inh inactive, IDH1 R132H inh inactive, TrxR1 inh inactive and TrxR1 substrate inactive.
`O=c1[nH]cc(C#Cc2ccccc2)c2ncncc12` gave VDR inh inactive, TrxR1 inh inactive and TrxR1 substrate inactive.
Screening O=[N+]([O-])c1cc(C(F)(F)F)cc([N+](=O)[O-])c1Sc1n[nH]c(C(F)(F)F)n1 returned VDR inh 28µM, Sfp PPTase inh 56µM, IDH1 R132H inh inactive, TrxR1 inh inconclusive, TrxR1 substrate inactive and PLK1 PBD block inconclusive.
CCSC(=O)N=Nc1ccc(O)cc1 was read as VDR inh inconclusive, IDH1 R132H inh inactive, TrxR1 inh inactive, TrxR1 substrate inactive and PLK1 PBD block 27µM.
COC(=O)c1ccc(NC(=S)NNC(=O)CC(C)C)cc1 was read as VDR inh inactive, Sfp PPTase inh 44.7µM, IDH1 R132H inh inactive, TrxR1 inh inconclusive, TrxR1 substrate inactive and PLK1 PBD block 26.7µM.
`Fc1ccccc1COc1ccc(Br)cc1CNCc1ccncc1` gave VDR inh inactive, Sfp PPTase inh 79µM, IDH1 R132H inh inactive, TrxR1 inh inactive, TrxR1 substrate inactive and PLK1 PBD block inactive.
O=C(N/N=C/c1cc(Br)c(O)c(Br)c1)c1cc2c(ccc3ccccc32)o1 was read as VDR inh inactive, Sfp PPTase inh inconclusive, IDH1 R132H inh inactive, TrxR1 inh inactive, TrxR1 substrate inactive and PLK1 PBD block 21µM.
`Cc1nn(C)c(C)c1S(=O)(=O)N1CCCC(C(=O)NCCc2ccc(Cl)cc2)C1` (configuration not stated) gave VDR inh inactive, Sfp PPTase inh inactive, IDH1 R132H inh inactive, TrxR1 inh inactive, TrxR1 substrate inactive and PLK1 PBD block inactive.
